Experimental findings from ChEMBL document CHEMBL3433997, “St. Jude Leishmania screening dataset” (2016) are described below.

Holding throughout (format): functional
In experiment [1] the target is Solute carrier family 2, facilitated glucose transporter member 1 (Homo sapiens) (UniProt P11166). Put plainly: ST_JUDE_LEISH: Cytotoxicity at 2uM final concentration against transgenic Leishmania Mexicana promastigotes LmGLUT1 that are glucose transport deficient and complemented with the human glucose transporter GLUT1. Activity is measured by DNA content using SYBR green in vitro.
Chain of Solute carrier family 2, facilitated glucose transporter member 1 (Homo sapiens) (P11166 whole entry): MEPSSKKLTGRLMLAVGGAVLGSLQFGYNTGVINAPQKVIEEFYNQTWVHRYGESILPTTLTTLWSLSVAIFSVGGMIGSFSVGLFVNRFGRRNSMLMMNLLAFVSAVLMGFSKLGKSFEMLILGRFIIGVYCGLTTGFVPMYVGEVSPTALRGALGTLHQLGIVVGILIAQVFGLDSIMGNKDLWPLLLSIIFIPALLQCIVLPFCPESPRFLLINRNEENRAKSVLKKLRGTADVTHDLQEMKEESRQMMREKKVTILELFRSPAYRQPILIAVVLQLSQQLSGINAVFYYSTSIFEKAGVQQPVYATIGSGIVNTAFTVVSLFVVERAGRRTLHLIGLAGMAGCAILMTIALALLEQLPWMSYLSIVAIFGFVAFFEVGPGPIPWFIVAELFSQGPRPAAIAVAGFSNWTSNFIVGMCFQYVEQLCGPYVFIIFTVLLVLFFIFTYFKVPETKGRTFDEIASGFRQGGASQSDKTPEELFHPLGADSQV

The target of experiment [2] is Hexose transporter 1 (Plasmodium falciparum) (UniProt O97467). Put plainly: ST_JUDE_LEISH: Cytotoxicity at 2uM final concentration against transgenic Leishmania Mexicana promastigotes LmPfHT that are glucose transport deficient and complemented with the Plasmodium falciparum hexose transporter. Activity is measured by DNA content using SYBR green in vitro.
Experiment [3] has as its target Glucose transporter (Leishmania mexicana) (UniProt O61059). Briefly: ST_JUDE_LEISH: Cytotoxicity at 2uM final concentration against transgenic Leishmania Mexicana promastigotes LmGT2 that are glucose transport deficient and complemented with the L. Mexicana glucose transporter 2. Activity is measured by DNA content using SYBR green in vitro.

The term inhibition denotes the change of the read-out against control, counted positive when it falls. As to `COc1ccc2nccc([C@@H](O)CN3CCC(NCc4ccc(OC)c(NC=O)c4)CC3)c2c1`, the inhibition is 3.28% in experiment [1], 4.05% in experiment [2] and 2.18% in experiment [3].

As to `O=C(Nc1ccc(I)cc1)Nc1ccc(Cn2ncc(N3CCCNCC3)c(Cl)c2=O)cc1`, the results for the inhibition in experiment [1], in experiment [2] and in experiment [3] were -2.09%, -3.01% and 0.24%, respectively.

On to `Cc1cc2c(NC(=O)NC3CCN(Cc4ccc(Cl)c(Cl)c4)CC3)cccc2cn1`, for which the inhibition in experiment [1] was 0.94%; in experiment [2], -0.05%; in experiment [3], -3.37%.

On to `O=C(Cc1cccs1)NC(CCCN1CCC(Oc2cccc(Cl)c2)CC1)c1ccc(Cl)c(Cl)c1` (stereo not drawn), for which the values for the inhibition in experiment [1], in experiment [2] and in experiment [3] were 1.97%, -1.59% and -1.89%, respectively.

`O=S(=O)(Nc1cccc(CCN2CCCCC2CCN2CCCC2)c1)c1ccc2ccccc2c1` (stereo not drawn): the values for the inhibition in experiment [1], in experiment [2] and in experiment [3] were 0.63%, -0.31% and -3.3%, respectively.

Regarding `Cc1cc(Cl)c(S(=O)(=O)NC2CCCC2)cc1OCC(=O)NC1CCCCC1`, the values for the inhibition in experiment [1], in experiment [2] and in experiment [3] were 3.49%, 2.41% and 3.8%, respectively.

Regarding `Cc1ccc(CN2CCCN(Cc3cccc(NC(=O)c4cc5ccccc5s4)c3)CC2)cc1`, the inhibition is -0.92% in experiment [1], -0.94% in experiment [2] and -2.83% in experiment [3].

On to `O=C(C=Cc1cccs1)Nc1ccc(-c2nc3ccccc3[nH]2)cc1`, for which the inhibition turned out to be 1.65% in experiment [1], 0.72% in experiment [2] and 3.04% in experiment [3].

With `NC(=O)c1cccc(C(=O)Nc2cccc(-c3cccc(-c4nc5ccccc5[nH]4)c3)c2)c1`, the inhibition was 5.87% in experiment [1], 5.18% in experiment [2] and 4.03% in experiment [3].

Turning to `CN1CCN(Cc2cccc(Nc3nccc(Nc4ccc(Oc5ccccc5)cc4)n3)c2)CC1`, the figures for the inhibition in experiment [1], in experiment [2] and in experiment [3] were 1.89%, 7.05% and 5.8%, respectively.

With `Cc1nc(N)nc(N)c1CCCOc1ccccc1Cl`, the inhibition turned out to be 13.2% in experiment [1], 27.9% in experiment [2] and 5.78% in experiment [3].

Regarding `Cc1cc(CN2CCC(N3CC(c4ccccc4)(c4ccccc4)OC3=O)C2)ccc1O` (stereo not drawn), the results for the inhibition in experiment [1], in experiment [2] and in experiment [3] were 4.14%, 3.7% and 8.06%, respectively.

`O=C1C(c2ccccc2)=C(Nc2cccc([N+](=O)[O-])c2)c2ccccc21`: the figures for the inhibition in experiment [1], in experiment [2] and in experiment [3] were 4.58%, 3.72% and 9.44%, respectively.

As for `CC(C)CNCc1cccc(-c2cccc(CN(CCN(C)C)C(=O)NCCc3ccccc3)c2)c1`, the inhibition was -1.09% in experiment [1], -0.75% in experiment [2] and -4.18% in experiment [3].

Take `COc1cccc(CNC(=O)c2cccc(-c3ccc(CN4CCC(N5CCCC5)CC4)cc3)n2)c1`: the inhibition in experiment [1] is 7.47%; in experiment [2] it was 5.46%; in experiment [3], 8.7%.

In the case of `NC1CCN(CCc2ccc(NS(=O)(=O)c3cccc4ccccc34)cc2)CC1`, the inhibition is -0.69% in experiment [1], -3.38% in experiment [2] and 0.61% in experiment [3].

On to `COc1cccc(OC2CCN(C(=O)c3cc(C(C)(C)C)nn3Cc3ccccc3)CC2)c1`, for which the values for the inhibition in experiment [1], in experiment [2] and in experiment [3] were 1.4%, 0.53% and 1.38%, respectively.

Consider `CS(=O)(=O)c1ccc(CNCc2ccc(-c3ccc(-c4nc5cc(F)ccc5[nH]4)s3)cc2)cc1`, for which the inhibition in experiment [1] is 11.6%; in experiment [2], 10.9%; in experiment [3], 8.75%.

As to `COc1ccc(-c2ccc(CNC3Cc4ccccc4C3)cc2)cc1S(=O)(=O)NCCN1CCCC1`, the inhibition in experiment [1] was 1.48%; in experiment [2], 3.39%; in experiment [3], -0.28%.

`CN(C)CCn1cc(C(=O)c2cc(Cl)ccc2O)cc1-c1nc2ccccc2c(=O)[nH]1`: the inhibition in experiment [1] is 0.7%; in experiment [2] it was -0.71%; in experiment [3], -2.96%.

Turning to `CN1CCC(NCc2ccc(-c3ccc(Cl)cc3)cc2)CC1`, the inhibition in experiment [1] is 5.65%; in experiment [2] it was 8.78%; in experiment [3] it was 4.44%.

As for `Cc1noc(C)c1-c1ccc2c(Nc3nccc4ccccc34)c(C(N)=O)cnc2c1`, the inhibition in experiment [1] worked out at 103%; in experiment [2], 89.7%; in experiment [3], 102%.

Regarding `NC(=O)c1cnc2ccc(-c3cncs3)cc2c1Nc1ccc(F)c(Cl)c1`, the inhibition in experiment [1] was found to be 1.94%; in experiment [2], 2.75%; in experiment [3], 1.95%.

`CCc1ccc(-n2c(NC(=O)c3ccccc3)nc3ccc(S(=O)(=O)NC(C)C(C)C)cc32)cc1` (stereo not drawn): the inhibition in experiment [1] is -1.74%; in experiment [2], -1.8%; in experiment [3], -1.72%.

`COc1ccc(-c2cc(C(=O)N[C@@H](CC3CCCCC3)C(=O)NCCN3CCCCC3)ccc2O)cc1`: the inhibition is -0.43% in experiment [1], -0.56% in experiment [2] and -0.35% in experiment [3].

`CCCCCCN1CCCN(Cc2ccc(C(=O)Nc3ccc(F)c(F)c3)cc2)CC1`: the values for the inhibition in experiment [1], in experiment [2] and in experiment [3] were 17.1%, 18.5% and 12.9%, respectively.

Turning to `Cc1cccc(-c2nc3[nH]c(=O)cc(NC(=O)C(C)C)n3n2)c1`, the results for the inhibition in experiment [1], in experiment [2] and in experiment [3] were -2.8%, -2.49% and -1.3%, respectively.

As for `O=C(NCc1cccc(C(F)(F)F)c1)C(c1cc2ccccc2o1)N1CCN(C(c2ccccc2)c2ccccc2)CC1` (stereo not drawn), the inhibition in experiment [1] amounted to 1.37%; in experiment [2] it was 2.33%; in experiment [3], 0.71%.

As for `COc1ccc2nccc([C@@H](O)CN3CCC(NC(=O)/C=C/c4ccc5[nH]c(=O)ccc5c4)CC3)c2c1`, the inhibition came out at 2.93% in experiment [1], 1.78% in experiment [2] and 2.05% in experiment [3].

On to `C[C@H](Cc1ccc(OCCCCCCOc2ccc(C[C@@H](C)N[C@H](C)c3ccccc3)cc2)cc1)NC[C@H](O)c1cccc(Cl)c1`, for which the inhibition in experiment [1] worked out at 106%; in experiment [2] it was 94%; in experiment [3] it was 82.4%.

In the case of `CN1CCC(N2CCN(Cc3cccc(-c4ccc(-c5nc6ccccc6[nH]5)cc4)c3)CC2)CC1`, the values for the inhibition in experiment [1], in experiment [2] and in experiment [3] were 2.84%, 1.99% and 0.07%, respectively.

On to `Cc1[nH]c(C)c(-c2ccc(-c3ccc(Cl)cc3)cc2)c(=O)c1Cl`, for which the inhibition in experiment [1] was -0.9%; in experiment [2], 0.3%; in experiment [3], 1.13%.

Take `Cc1onc(-c2ccccc2)c1C(=O)Nc1nc(-c2ccccn2)nc2ccsc12`: the values for the inhibition in experiment [1], in experiment [2] and in experiment [3] were 2.38%, 1.96% and 0.03%, respectively.

As for `CCCCOC(=O)c1ccc(NC(=O)Nc2ccc(Cn3ncc(N4CCCNCC4)c(Cl)c3=O)cc2)cc1`, the inhibition came out at 9.01% in experiment [1], 10.1% in experiment [2] and 7.4% in experiment [3].

In the case of `COc1ccc(-c2ccc(NC(=O)c3ccc(C#N)cc3)cc2)cc1CN1CCCN(C)CC1`, the inhibition in experiment [1] was 3.03%; in experiment [2], 3.17%; in experiment [3] it was -0.21%.

Regarding `Cc1cc(N2CCCC2)nc(Nc2ccc(NC(=O)Cc3ccccc3)cc2)n1`, the inhibition worked out at 88.4% in experiment [1], 95.2% in experiment [2] and 72.3% in experiment [3].
